Only some compounds are listed: those with a hit (about 1.8% of all), similar ones and a draw of the others.
GLP1R cytotox – cytotoxicity in counter-screen for GLP-1R inverse agonists; HEK293 cAMP-luciferase reporter cells, luminescence, 24 h; Potency, µM (doses to about 38.3 µM), inactives show at the top dose activity change, negative = inhibition, actives largely listed as inhibitors; hit rate 0.13% among 410,000; AID 624418;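 further: loss of luciferase light is scored as toxicity; potency means the concentration at half of the fitted maximal effect; on the % scale 0 is the no-effect control and ±100 the full control effect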
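Seeding density was 200 cells/uL; after overnight-length (12 h) culture, 23 nL compounds went on for 24 h at 37 °C. Readout used a luciferase detection reagent, luminescence taken after 12 min at room temperature.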
GLP-1R agonist – GLP-1 receptor (human) agonism; P43220; Potency, µM (highest dose often 45.6 µM), for inactives: at the top dose activation, hits mostly activators; AID 624172; hit rate 0.007% among 380,000; HEK293 GLP-1R CRE-luciferase, luminescence, 4-6 h; cells express a hypersensitive GLP-1R form; further: potency means the concentration at half of the fitted maximal effect; % of control where 0% means no effect
Target sequence (P43220 whole entry, looked up): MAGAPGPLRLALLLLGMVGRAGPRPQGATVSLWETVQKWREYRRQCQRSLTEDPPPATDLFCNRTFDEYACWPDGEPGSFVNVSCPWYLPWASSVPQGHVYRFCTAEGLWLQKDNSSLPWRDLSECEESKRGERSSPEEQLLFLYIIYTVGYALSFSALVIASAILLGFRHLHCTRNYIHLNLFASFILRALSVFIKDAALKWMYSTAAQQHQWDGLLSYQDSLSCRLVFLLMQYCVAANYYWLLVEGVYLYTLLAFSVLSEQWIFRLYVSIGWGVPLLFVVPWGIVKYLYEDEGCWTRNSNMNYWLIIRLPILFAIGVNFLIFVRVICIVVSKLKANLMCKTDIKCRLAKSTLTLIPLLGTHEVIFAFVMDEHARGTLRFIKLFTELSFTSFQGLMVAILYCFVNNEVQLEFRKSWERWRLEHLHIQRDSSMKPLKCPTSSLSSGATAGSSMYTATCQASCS
TSHR antagonist – antagonists of human thyroid stimulating hormone receptor. TSHR-expressing cells, TSH-stimulated cAMP HTRF, 2 h; stronger effect = lower value. hit rate 0.2% among 330,000. activity change, negative = inhibition, % at 11.5 µM;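 active means activity change below a set negative limit, meaning inhibition stronger than a set level, cut at about -70% in these data; inconclusive means activity change between two set negative limits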; further: on the % scale 0 is the no-effect control and ±100 the full control effect
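TSHR-expressing cells were treated with compounds, then stimulated with TSH at EC80 (4nM final) for 2 hours at 37 deg C. Cellular cAMP was measured by HTRF competition between lysate cAMP and cAMP-d2 for a cryptate-labelled anti-cAMP antibody.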
PTHR1 ag – PTHR1 (human) receptor agonism | Q03431 | Potency, µM (titrated, usually from 115 µM), without a hit: top-dose activation, actives largely listed as activators | HEK293 GP2 PTHR1 cells, GloSensor cAMP luminescence, 1 h | hit rate 0.075% among 410,000 | AID 743266; further: potency means the concentration at half of the fitted maximal effect; nearly all actives have a fitted effect of over 55% in size
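HEK-293-derived GP2 cells expressing PTHR1 and a GloSensor cAMP reporter, 3,000/well, plated overnight, given luciferin plus IBMX (each 0.5 mM as added) for 1 h at 37 °C, then compound for 1 h at 37 °C. Luminescence was read after 15 min at room temperature.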
GLP-1R inv ag – GLP-1 receptor (human) inverse agonism | AID 624417 | HEK293 GLP-1R CRE-luciferase, luminescence, 24 h; GLP-1R form is constitutively active | Potency, µM (top dose mostly 38.3 µM), for the others: at the top dose activity change, negative = inhibition, actives largely listed as inhibitors | hit rate 1.6% among 410,000 | P43220; further: potency means the concentration at half of the fitted maximal effect; on the % scale 0 is the no-effect control and ±100 the full control effect; nearly all actives have a fitted effect of over 55% in size
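Readout was luciferase luminescence, measured 12 min after detection reagent at room temperature. Beforehand, GLP-1R reporter HEK293 cells had sat 12 h, then received compounds for 24 hr at 37 deg C.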
Starred values were filed as active, the others as inactive; i = inactive; ? = inconclusive; . = not tested or not shown; [ ] = remark or other dose. Unless noted, the call rests on the fitted dose curve; in most records, active means well fitted curve in the direction sought with a large enough effect; inconclusive means small, poorly fitted or top-dose-only effect, or another doubt; inactive means no such curve, though single readings can be large; an effect the other way counts as inactive or inconclusive.

SMILES	GLP1R cytotox	GLP-1R agonist	TSHR antagonist	PTHR1 ag	GLP-1R inv ag
C/C(=C\C(=O)c1ccc(Br)cc1)NNC(=O)c1ccccc1	?	-2.7%	.	-23.0%	?
Cc1cc(C(=O)COC(=O)c2cccnc2Cl)c(C)n1C	1.2%	-6.2%	.	-56.5%	7.08µM*
Cc1ccc(C(C(=O)NC2CCCC2)N(C(=O)Cc2cccs2)c2ccc(C)c(C)c2)o1 (centres undefined)	-28.2%	2.7%	-4.6	i	10µM*
CC1Cc2cc(/C=C3/SC(=S)NC3=O)ccc2O1 (centres undefined)	10µM*	2.5%	-37.4	-58.0%	?
COC(=O)c1cc(NC(=O)CC2SC(=Nc3ccccc3)N(CCc3c[nH]c4ccccc34)C2=O)cc(C(=O)OC)c1 (centres undefined)	?	-13.5%	-10.1	i	4.47µM*
CCN(CC)CCN(C(=O)c1ccco1)c1nc2c(C)cccc2s1	-32.1%	.	.	i	41.5%
Cc1ccc(S(=O)(=O)N2CCCC2C(=O)Nc2ccc(Br)cc2)cc1 (centres undefined)	-10.0%	.	.	-92.6%	?
CCOc1ccnc2c1c(=O)n(Cc1cc(OC)cc(OC)c1)c(=O)n2C	0.0%	6.1%	-139.8*	-20.7%	69.3%
COC(=O)[C@]12CCC(C)(C)C[C@@H]1[C@@H]1C(=O)C=C3[C@@]4(C)C=C(C#N)C(=O)C(C)(C)[C@@H]4CC[C@@]3(C)[C@]1(C)CC2	.	5.0%	.	.	.
CCSc1ncc(Cl)c(C(=O)Nc2ccc(S(=O)(=O)N3CCC(C)CC3)cc2)n1	-7.0%	.	.	-4.1%	-22.8%
COc1ccccc1CNC(=O)c1cc2cccc3c2n1CC(C)S3 (centres undefined)	-10.5%	.	.	0.3%	?
Oc1ccccc1N1CCN(c2ncnc3scc(-c4ccc(F)cc4)c23)CC1	-7.6%	8.9%	9.1	-12.6%	?
C=C(C)CNC(=S)N=Nc1c(O)[nH]c2ccc([N+](=O)[O-])cc12	4.47µM*	9.6%	-2.2	-6.4%	-72.7%
CCn1c(SCC(=O)N2CCN(c3ccccc3)CC2)nnc1-c1c[nH]c2ccccc12	1.7%	-0.5%	-7.2	-13.4%	3.98µM*
CCOC(=O)c1ccc(NC(=O)c2nc(S(=O)(=O)Cc3ccccc3)ncc2Cl)cc1	6.8%	4.8%	?	-95.8%	11.5%
CCc1ccccc1N(CC)C(=O)c1cc2c(s1)-c1ccccc1SC2	-4.5%	.	.	i	?
O=C(O)c1ccc(/C=C2/SC(=S)N(Cc3ccccc3)C2=O)cc1	-3.8%	8.8%	-30.8	-11.7%	-18.3%
CCC(=O)N1CCc2cc(S(=O)(=O)CCC(=O)N3CCN(c4cc(C)ccc4C)CC3)ccc21	-3.5%	-0.4%	.	i	-8.1%
Cc1ccc(NC(=O)COC(=O)c2c(-c3ccccc3)noc2C)cc1	-9.2%	11.0%	-23.3	-42.6%	10µM*
CCOc1ccccc1-n1nnc(-c2nc(-c3ccccc3)no2)c1N	4.8%	.	.	-21.2%	18.3%
O=[N+]([O-])c1ccc(/C=C/c2ccc3ccccc3n2)cc1	0.1%	16.9%	-9.2	-25.6%	10µM*
O=C(Nc1ccc([N+](=O)[O-])cc1)C(c1ccccc1)c1ccccc1	-17.6%	-1.6%	.	-24.1%	2.24µM*
CNc1nc(N)c(C(=O)C23CC4CC(CC(C4)C2)C3)s1	-26.5%	6.3%	?	i	5.62µM*
CCC(=O)N1CCc2cc(S(=O)(=O)NC(Cc3ccccc3)C(=O)Nc3ccccc3C)ccc21 (centres undefined)	6.5%	.	.	11.0%	16.5%
O=C(NC1CCCCC1)C(c1ccc(C(F)(F)F)cc1)n1c(=O)c(-c2cc3ccccc3[nH]2)nc2ccccc21 (centres undefined)	i	.	.	i	2.51µM*
COc1ccc(-c2nnc(NC(=O)c3ccc4c(c3)OCCO4)o2)cc1	-15.7%	-6.5%	-94.9*	i	?
Cc1c(C(=O)NCc2ccc(F)cc2)sc(=O)n1Cc1ccc(Cl)c(Cl)c1	-15.2%	-0.5%	.	i	10µM*
COc1ccc(/C=N/Nc2ccccc2)cc1Cn1nc(C)c([N+](=O)[O-])c1C	-27.6%	-1.9%	8.3	i	3.98µM*
